From PubChem BioAssay come the findings set out here.

In one test the target is Albumin (Bos taurus) (UniProt P02769). As to the kind of experiment: compounds binding labelled BSA control protein – biochemical, small-molecule microarray, Alexa647 label, 635/667 nm fluorescence, artefact control for SMM control protein annotation, profiling panel (AID 1118).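 Note: score merges 667 nm emission intensity and signal-to-noise per printed compound spot.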 The conditions noted are these: BSA-A647 binding, fluorescence 635 nm, higher = more signal.
A short description of test [1]: probe aXIP binding to arrayed compounds – biochemical, NeuroSMM set, 635/667 nm fluorescence, primary screen (AID 1119).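 Note: probe is the protein aXip251-270 applied at 1 µg/mL to compound-printed slides; binding of probe to printed compounds measured as 667 nm fluorescence plus signal to noise.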 The conditions noted are these: small-molecule microarray, higher = more signal, called active from +8 up or from −8 down.
Test [2] is described as follows: probe aNOTCH3 binding on compound microarray – biochemical, small-molecule microarray, 635/667 nm fluorescence, primary screen (AID 1120).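 Note: probe is a biotin-tagged antibody raised against NOTCH3 rather than NOTCH3 protein; score merges spot fluorescence near 667 nm with spot signal to noise.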 The conditions noted are these: higher = more signal.
Test [3] is described as follows: probe aNOTCH2 binding on compound microarray – biochemical, small-molecule microarray, 635/667 nm fluorescence, primary screen (AID 1121).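 Note: score merges feature fluorescence read at 667 nm with its signal to noise.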 The conditions noted are these: higher = more signal.
For test [4], the target named is Carbonic anhydrase 2 (Homo sapiens) (UniProt P00918). As to the kind of experiment: compounds binding carbonic anhydrase 2 – biochemical, small-molecule microarray, Alexa647-labelled CAII, profiling panel (AID 1122). The following applies: CAII-A647 binding fluorescence, higher = more signal.
The nature of test [5]: COS7 lysate on small-molecule microarray, probe aHis, 635 nm (AID 1123).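 Note: z-score combines 667nm fluorescence intensity with signal-to-noise per printed compound spot.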 The following applies: COS7 cell lysate, fluorescence, higher = more signal.
Test [6] is described as follows: probe aLAP1 signal on lysate-treated microarray – cell lysate, small-molecule microarray, COS7 lysate, primary screen (AID 1124).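 Note: lysate comes from COS7 cells expressing LAP1 and is applied at 0.3 µg/mL; score merges spot fluorescence near 667 nm with signal-to-noise over triplicate slides.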 The following applies: probe aLAP1, fluorescence, higher = more signal.
The next test relates to Sam68 (KHDRBS1). Briefly: compounds binding KHDRBS1 protein – biochemical, small-molecule microarray, 635 nm fluorescence, primary screen (AID 1125).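 Note: score merges 667 nm channel intensity with signal to noise over triplicate slides.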 The following applies: higher = more signal.
The test system of test [7] is Chordin-like protein 2 (CHRDL2). Briefly: compounds binding chordin-like 2 – biochemical, small-molecule microarray, 635 nm fluorescence, primary screen (AID 1126).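 Note: printed compound slides probed with Chrdl2 protein at 4 µg/mL for 1 h at 4 C; score merges 667 nm emission intensity with signal to noise over three replicate slides.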 The following applies: fluorescence 635 nm, higher = more signal.
For test [8], the target named is Concanavalin-A (Canavalia ensiformis) (UniProt P02866). Briefly: compounds binding concanavalin A lectin – biochemical, small-molecule microarray, Alexa647 label, 635 nm, artefact control for SMM control protein annotation, primary screen (AID 1127).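 Note: z combines 667 nm emission intensity with signal-to-noise across three replicate slides.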 The following applies: ConA-A647 binding fluorescence, higher = more signal.
Test [9] is described as follows: compounds binding Alexa647 anti-His antibody – biochemical, small-molecule microarray, 635 nm fluorescence, artefact control for SMM control protein annotation, primary screen (AID 1128).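 Note: score merges feature fluorescence with signal-to-noise for each printed compound spot.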 The following applies: higher = more signal.
Test [10] relates to Human papillomavirus type 1a E7 protein (residues 1-88). As to the kind of experiment: HPV1a E7 small-molecule binders, primary screen, biochemical, small-molecule microarray, residues 1-88, 635 nm (AID 1129). The conditions noted are these: small-molecule microarray binding, fluorescence 635 nm; higher = more signal.
The target in test [11] is Focal adhesion kinase 1 (Homo sapiens) (UniProt Q05397). Briefly: PTK2 protein binding on printed compound slides – biochemical, small-molecule microarray, 635/667 nm fluorescence, BSA, DTT, primary screen (AID 1130).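 Note: composite of spot emission at 667 nm and signal to noise over triplicate slides.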 The conditions noted are these: 635 nm fluorescence, higher = more signal.
Test [12] relates to Fibrinogen (Alexa647-labelled). Briefly: Alexa647-fibrinogen binding to printed small molecules – biochemical, small-molecule microarray, 635/667 nm fluorescence, artefact control for SMM control-protein annotation, profiling panel (AID 1131).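 Note: z-score merges 667 nm fluorescence with per-spot signal-to-noise over triplicate slides.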 The following applies: fibrinogen-A647 binding fluorescence, higher = more signal.
For test [13], the target named is Follistatin (Homo sapiens) (UniProt P19883). As to the kind of experiment: FST protein binding to printed compounds – biochemical, small-molecule microarray, 635/667 nm fluorescence, primary screen (AID 1132). The following applies: 635 nm fluorescence, higher = more signal.
The target of test [14] is Fibroblast growth factor 2 (Homo sapiens) (UniProt P09038). Briefly: basic fibroblast growth factor binding to printed compounds – biochemical, small-molecule microarray, 635/667 nm fluorescence, primary screen (AID 1133). The conditions noted are these: FGF2, fluorescence 635/667, higher = more signal.
Test [15] can be described thus: JC-1 mitochondrial potential readout, lung cancer cells – cell-based, A549, JC-1 fluorescence, basal, 24 h, 100 nL, profiling panel (AID 1138).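 Note: A549 lung adenocarcinoma cells under basal conditions with no added stimulus; test concentration not given here.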 The conditions noted are these: higher = more signal.
The next test deals with Lefty1. As to the kind of experiment: Lefty1 protein binding to printed compounds – biochemical, small-molecule microarray, 635/667 nm fluorescence, primary screen (AID 1139). The conditions noted are these: fluorescence 635/667, higher = more signal.
Test [16] deals with wheat germ agglutinin (Triticum aestivum), Alexa647-labelled. As to the kind of experiment: Alexa647-WGA lectin binding to printed small molecules – biochemical, small-molecule microarray, 635/667 nm fluorescence, artefact control for SMM control-protein annotation, profiling panel (AID 1140).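 Note: score merges 667 nm feature emission with signal to noise over triplicate slides.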 The conditions noted are these: WGA-A647 binding, 635 nm fluorescence, higher = more signal.

For test [17], the target named is Luciferin 4-monooxygenase (Photinus pyralis) (UniProt P08659). As to the kind of experiment: inhibition of purified Photinus pyralis luciferase – biochemical, luminescence, purified enzyme, 2006 set, primary screen (AID 1141).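 Note: cell-free assay with purified firefly luciferase at 100 ng per well in PBS; test concentration not given here.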 The conditions noted are these: purified firefly luciferase, SteadyGlo luminescence, 30 min; higher = more signal, called active from +8 up or from −8 down.

Molecules are shown by their SMILES. Activity calls are given as the source filed them.

Follistatin (Homo sapiens), sequence (P19883 whole entry, looked up): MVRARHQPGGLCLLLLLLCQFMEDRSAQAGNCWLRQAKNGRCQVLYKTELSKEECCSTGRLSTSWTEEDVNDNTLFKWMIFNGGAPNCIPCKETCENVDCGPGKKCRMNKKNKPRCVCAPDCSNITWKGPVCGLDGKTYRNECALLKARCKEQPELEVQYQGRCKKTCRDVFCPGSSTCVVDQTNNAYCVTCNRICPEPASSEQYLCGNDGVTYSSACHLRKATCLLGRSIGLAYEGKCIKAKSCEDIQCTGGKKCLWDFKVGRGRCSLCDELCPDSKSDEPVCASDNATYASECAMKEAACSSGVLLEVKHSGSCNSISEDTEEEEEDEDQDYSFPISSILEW
Albumin (Bos taurus), sequence (P02769 whole entry, looked up): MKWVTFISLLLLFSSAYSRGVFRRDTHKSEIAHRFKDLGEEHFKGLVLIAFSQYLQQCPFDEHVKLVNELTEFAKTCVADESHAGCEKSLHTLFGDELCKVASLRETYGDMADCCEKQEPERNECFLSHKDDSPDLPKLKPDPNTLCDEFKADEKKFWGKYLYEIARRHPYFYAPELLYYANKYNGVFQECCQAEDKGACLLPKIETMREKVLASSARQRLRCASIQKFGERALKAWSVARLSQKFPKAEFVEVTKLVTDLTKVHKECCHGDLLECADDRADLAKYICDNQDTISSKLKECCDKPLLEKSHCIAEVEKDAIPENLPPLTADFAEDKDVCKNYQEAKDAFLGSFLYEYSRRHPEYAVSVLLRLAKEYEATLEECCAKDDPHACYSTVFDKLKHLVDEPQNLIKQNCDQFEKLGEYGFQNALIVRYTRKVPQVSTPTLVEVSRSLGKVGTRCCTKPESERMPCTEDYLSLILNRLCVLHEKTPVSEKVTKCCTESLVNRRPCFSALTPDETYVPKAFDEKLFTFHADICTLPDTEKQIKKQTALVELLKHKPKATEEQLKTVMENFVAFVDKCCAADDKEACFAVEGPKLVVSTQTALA
Fibroblast growth factor 2 (Homo sapiens), sequence (P09038 whole entry, looked up): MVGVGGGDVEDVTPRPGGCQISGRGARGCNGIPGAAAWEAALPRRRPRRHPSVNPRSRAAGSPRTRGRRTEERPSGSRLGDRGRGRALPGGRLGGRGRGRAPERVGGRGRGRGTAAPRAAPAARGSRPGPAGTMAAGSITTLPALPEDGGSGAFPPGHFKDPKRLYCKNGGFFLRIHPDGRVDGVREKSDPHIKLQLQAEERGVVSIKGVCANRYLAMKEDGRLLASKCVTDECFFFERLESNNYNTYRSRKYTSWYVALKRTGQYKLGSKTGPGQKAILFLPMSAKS
Luciferin 4-monooxygenase (Photinus pyralis), sequence (P08659 whole entry, looked up): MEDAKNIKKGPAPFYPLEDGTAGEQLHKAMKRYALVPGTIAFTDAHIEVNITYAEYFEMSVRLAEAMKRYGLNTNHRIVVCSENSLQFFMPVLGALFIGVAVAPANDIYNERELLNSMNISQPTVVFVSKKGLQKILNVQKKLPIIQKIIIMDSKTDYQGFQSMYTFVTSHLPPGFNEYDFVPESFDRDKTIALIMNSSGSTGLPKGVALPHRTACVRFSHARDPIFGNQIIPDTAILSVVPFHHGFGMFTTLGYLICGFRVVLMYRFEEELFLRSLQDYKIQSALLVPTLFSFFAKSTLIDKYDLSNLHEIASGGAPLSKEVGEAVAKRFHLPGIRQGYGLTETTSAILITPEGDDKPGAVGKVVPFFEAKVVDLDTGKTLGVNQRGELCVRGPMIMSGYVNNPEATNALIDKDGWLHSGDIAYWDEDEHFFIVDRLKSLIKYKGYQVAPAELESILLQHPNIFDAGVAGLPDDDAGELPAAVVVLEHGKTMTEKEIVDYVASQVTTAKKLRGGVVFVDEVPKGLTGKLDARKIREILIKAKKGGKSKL
Focal adhesion kinase 1 (Homo sapiens), sequence (Q05397 whole entry, looked up): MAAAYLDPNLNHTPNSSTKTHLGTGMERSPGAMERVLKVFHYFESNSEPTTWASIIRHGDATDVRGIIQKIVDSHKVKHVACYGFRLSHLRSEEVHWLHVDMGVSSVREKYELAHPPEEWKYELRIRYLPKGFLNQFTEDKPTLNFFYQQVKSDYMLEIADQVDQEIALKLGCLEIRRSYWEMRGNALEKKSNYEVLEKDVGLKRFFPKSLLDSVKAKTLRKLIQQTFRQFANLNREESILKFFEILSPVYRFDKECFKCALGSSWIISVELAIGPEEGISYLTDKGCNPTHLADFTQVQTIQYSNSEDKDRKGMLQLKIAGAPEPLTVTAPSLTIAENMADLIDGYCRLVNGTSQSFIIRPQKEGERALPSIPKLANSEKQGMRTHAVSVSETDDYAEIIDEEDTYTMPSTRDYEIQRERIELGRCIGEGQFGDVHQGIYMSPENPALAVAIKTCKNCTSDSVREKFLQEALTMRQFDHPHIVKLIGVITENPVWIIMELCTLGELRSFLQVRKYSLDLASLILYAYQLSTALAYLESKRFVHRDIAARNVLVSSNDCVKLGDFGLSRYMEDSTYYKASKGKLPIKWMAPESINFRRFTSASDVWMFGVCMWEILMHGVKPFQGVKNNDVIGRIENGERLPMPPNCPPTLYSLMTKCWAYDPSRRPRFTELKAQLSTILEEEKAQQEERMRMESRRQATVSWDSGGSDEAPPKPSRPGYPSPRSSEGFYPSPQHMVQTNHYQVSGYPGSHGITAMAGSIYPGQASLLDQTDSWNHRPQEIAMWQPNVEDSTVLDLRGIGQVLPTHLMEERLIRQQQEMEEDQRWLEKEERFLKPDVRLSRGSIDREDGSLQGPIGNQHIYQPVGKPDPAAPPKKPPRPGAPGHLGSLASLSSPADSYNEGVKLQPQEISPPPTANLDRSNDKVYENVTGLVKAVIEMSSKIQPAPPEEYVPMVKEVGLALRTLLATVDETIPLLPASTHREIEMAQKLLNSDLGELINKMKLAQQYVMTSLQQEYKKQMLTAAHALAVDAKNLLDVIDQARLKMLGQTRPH
Concanavalin-A (Canavalia ensiformis), sequence (P02866 whole entry, looked up): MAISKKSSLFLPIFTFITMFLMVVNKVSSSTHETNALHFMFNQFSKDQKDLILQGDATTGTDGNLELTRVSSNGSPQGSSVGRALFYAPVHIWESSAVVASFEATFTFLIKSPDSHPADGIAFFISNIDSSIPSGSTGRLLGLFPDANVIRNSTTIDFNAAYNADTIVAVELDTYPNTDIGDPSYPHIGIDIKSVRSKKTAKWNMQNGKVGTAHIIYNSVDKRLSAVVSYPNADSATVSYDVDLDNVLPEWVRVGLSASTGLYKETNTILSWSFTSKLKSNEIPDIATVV

On to `[N-]=[N+]=NCc1ccccc1C[C@@]1(C(=O)N2CCOCC2)N=C(c2ccc(OCCCO)cc2)O[C@@H]1c1ccccc1N=[N+]=[N-]`, for which the composite z-score came out at 1.02 with Albumin (Bos taurus); 0.402 in test [2]; 0.0753 in test [3]; 0.771 in test [4]; 2.48 in test [5]; 0.358 in [6]. The composite z-score with Sam68 (KHDRBS1) is 1.3; in [7], -1.07; in test [8] it was 1.18; in test [9] it was 1.8; in test [10], 1.22; in [11], 0.662. In addition, the composite z-score was 0.9 in [12]; 1.12 in [13]; 0.267 in test [14]; -0.123 with Lefty1; 1.37 in test [16]. Besides, the composite Z-score in [1] was -0.188 (inactive). In addition, the values for the z-score in test [15] and in test [17] were 1.4 and -8.34 (active), respectively.

Consider `COc1ccc(NN2C(C(O)c3cc(OC)c(OC)c(OC)c3)C=CC3C(=O)N(C4CCCCC4)C(=O)C32)cc1` (stereo not given), for which the composite z-score amounted to 1.02 in the test with Albumin (Bos taurus); 0.831 in [2]; 0.531 in [3]; 0.211 in test [4]; 2.42 in [5]; 0.754 in [6]. For the same molecule, the composite z-score in the test with Sam68 (KHDRBS1) was 1.3; in test [7], -1.2; in [8], 1.1; in [9] it was 0.717; in [10], 1.21; in [11], 1.06. In addition, the composite z-score in test [12] was 0.965; in [13] it was 0.412; in test [14], -0.418; with Lefty1 it was 0.133; in test [16] it was 1.22. Moreover, the composite Z-score in test [1] was 0.487 (inactive). Also, the z-score in test [15] was 0.469; in [17], 0.582 (inactive).

Take `[N-]=[N+]=NCc1ccccc1C[C@@]1(C(=O)O)N=C(c2ccc(OCCCO)cc2)O[C@@H]1c1ccccc1N=[N+]=[N-]`: the composite z-score in the test with Albumin (Bos taurus) is 0.855; in [2] it was 0.328; in [3], -0.0424; in [4] it was 0.726; in test [5], 2.05; in test [6], 0.497. The composite z-score with Sam68 (KHDRBS1) was 1.3; in test [7], -0.256; in test [8], 0.421; in test [9] it was 1.36; in test [10] it was 1.22; in test [11], 0.581. Also, the composite z-score was 1.02 in test [12]; 0.622 in test [13]; -0.316 in [14]; 0.42 with Lefty1; 0.415 in test [16]. In [1], the composite Z-score was 0.198 (inactive). For the same molecule, the figures for the z-score in test [15] and in test [17] were 0.376 and -8.1 (active), respectively.

Take `C=CC[C@]1(C(=O)OC)N=C(c2ccc(OCCCO)cc2)O[C@H]1c1ccccc1CN=[N+]=[N-]`: the composite z-score with Albumin (Bos taurus) is -0.573; in test [2] it was -0.0598; in [3], 0.122; in [4], 0.206; in test [5] it was 2.41; in test [6] it was -0.0978. Further, the composite z-score is -1.11 in the test with Sam68 (KHDRBS1); -0.45 in [7]; -1.06 in test [8]; 1.39 in test [9]; 0.731 in test [10]; 0.5 in test [11]. Also, the composite z-score was -0.268 in test [12]; 0.286 in test [13]; 0.172 in test [14]; -0.525 in the test with Lefty1; 0.605 in [16]. In test [1], the composite Z-score was 3.17 (inactive). For the same molecule, the z-score was 1.22 in [15] and -4.54 (inactive) in test [17].

As for `CC1=C([C@H](O)CCc2ccccc2)[C@H](CO)[C@@H]2C(=O)N(Cc3ccccc3)C(=O)[C@@H]2C1`, the composite z-score in the test with Albumin (Bos taurus) was 0.427; in test [2], 0.0349; in test [3], -0.117; in test [4] it was 0.347; in test [5], 0.307; in [6], -0.222. Also, the composite z-score in the test on Sam68 (KHDRBS1) is -0.364; in test [7], -0.0449; in test [8] it was 1.13; in test [9], 0.635; in test [10], 0.0269; in test [11], 0.194. For the same molecule, the composite z-score came out at 0.962 in [12]; 0.738 in test [13]; 0.113 in [14]; 0.388 in the test with Lefty1; 0.313 in [16]. Moreover, the composite Z-score in [1] was 0.39 (inactive). In addition, the z-score is 0.901 in test [15] and 0.215 (inactive) in [17].
